# The supplement of paper PMC8728848
# The entries come from a sample that favours the strongest signals as a whole.
# How the values were obtained:
# Assay in all cases: glycan array binding signal (z-score within array); higher = stronger binding
# Conditions in all cases: glycan notation: IUPAC condensed, linker removed
# [1] = biological target: Fuc(a1-2)Gal(b1-3)[Fuc(a1-4)]GlcNAc
# Procedure, shortened: (§1)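 Negative Z-scores can be read as non-binding. The Z-score is calculated within each array and then averaged across arrays of one protein sequence at different concentrations or buffers and across linkers. Arrays, 3228 in all, were curated from the Consortium for Functional Glycomics database and kept only where the protein sequence was available.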
# [2] = biological target: Fuc(a1-2)[Gal(a1-3)]Gal(b1-4)GlcNAc(b1-2)Man(a1-3)[Fuc(a1-2)[Gal(a1-3)]Gal(b1-4)GlcNAc(b1-2)Man(a1-6)]Man(b1-4)GlcNAc(b1-4)GlcNAc
# Procedure, shortened: as §1
# [3] = biological target: Fuc(a1-2)[GalNAc(a1-3)]Gal(b1-3)GlcNAc(b1-2)Man(a1-3)[Fuc(a1-2)[GalNAc(a1-3)]Gal(b1-3)GlcNAc(b1-2)Man(a1-6)]Man(b1-4)GlcNAc(b1-4)GlcNAc
# Procedure, shortened: as §1
# [4] = biological target: Fuc(a1-3)[Gal(b1-4)]GlcNAc(b1-2)Man(a1-3)[Fuc(a1-3)[Gal(b1-4)]GlcNAc(b1-2)Man(a1-6)]Man(b1-4)GlcNAc(b1-4)GlcNAc
# Procedure, shortened: as §1
# [5] = biological target: Fuc(a1-3)[Gal(b1-4)]GlcNAc(b1-3)Gal(b1-3)[Fuc(a1-4)]GlcNAc
# Procedure, shortened: as §1
# [6] = biological target: Gal(a1-3)Gal(b1-3)GlcNAc(b1-2)Man(a1-3)[Gal(a1-3)Gal(b1-3)GlcNAc(b1-2)Man(a1-6)]Man(b1-4)GlcNAc(b1-4)GlcNAc
# Procedure, shortened: as §1
# [7] = biological target: Gal(b1-3)[GlcNAc(b1-6)]GalNAc
# Procedure, shortened: as §1
# [8] = biological target: Gal(b1-4)GlcNAc(a1-6)Gal(b1-4)GlcNAc
# Procedure, shortened: as §1
# [9] = biological target: Gal3S(b1-3)[Fuc(a1-4)]GlcNAc
# Procedure, shortened: as §1
# [10] = biological target: Gal6S(b1-4)Glc
# Procedure, shortened: as §1
# [11] = biological target: GalNAc(a1-3)Gal
# Procedure, shortened: as §1
# [12] = biological target: GlcNAc(a1-4)Gal(b1-4)GlcNAc(b1-3)Gal(b1-4)GlcNAc(b1-3)Gal(b1-4)GlcNAc
# Procedure, shortened: as §1
# [13] = biological target: GlcNAc(a1-4)Gal(b1-4)GlcNAc(b1-3)Gal(b1-4)[Fuc(a1-3)]GlcNAc(b1-3)Gal(b1-4)[Fuc(a1-3)]GlcNAc
# Procedure, shortened: as §1
# [14] = biological target: Man(a1-3)[Man(a1-6)]Man(a1-6)[Man(a1-3)]Man
# Procedure, shortened: as §1
# [15] = biological target: Neu5Ac(a2-3)Gal(b1-3)GalNAc(b1-4)[Neu5Ac(a2-3)]Gal(b1-4)Glc
# Procedure, shortened: as §1
# [16] = biological target: Neu5Ac(a2-3)Gal(b1-3)GlcNAc
# Procedure, shortened: as §1
# [17] = biological target: Neu5Ac(a2-3)Gal(b1-4)GlcNAc(b1-3)Gal(b1-4)GlcNAc(b1-3)Gal(b1-4)GlcNAc
# Procedure, shortened: as §1
# [18] = biological target: Neu5Ac(a2-3)Gal(b1-4)GlcNAc(b1-3)Gal(b1-4)[Fuc(a1-3)]GlcNAc
# Procedure, shortened: as §1
# [19] = biological target: Neu5Ac(a2-3)Gal(b1-4)GlcNAc(b1-6)[Neu5Ac(a2-3)Gal(b1-3)]GalNAc
# Procedure, shortened: as §1
# [20] = biological target: Neu5Ac(a2-3)Gal(b1-4)[Fuc(a1-3)]GlcNAc(b1-3)GalNAc
# Procedure, shortened: as §1
# [21] = biological target: Neu5Ac(a2-3)Gal(b1-4)[Fuc(a1-3)]GlcNAc6S
# Procedure, shortened: as §1
# [22] = biological target: Neu5Ac(a2-6)Gal(b1-4)GlcNAc(b1-2)Man(a1-6)[GlcNAc(b1-2)Man(a1-3)]Man(b1-4)GlcNAc(b1-4)GlcNAc
# Procedure, shortened: as §1
# [23] = biological target: Neu5Ac(a2-6)GlcNAc(b1-4)GlcNAc(b1-4)GlcNAc
# Procedure, shortened: as §1
# [24] = biological target: Neu5Ac(a2-8)Neu5Ac(a2-8)Neu5Ac(a2-8)Neu5Ac(a2-3)[GalNAc(b1-4)]Gal(b1-4)Glc
# Procedure, shortened: as §1
# [25] = biological target: Neu5Gc(a2-3)Gal(b1-3)[Fuc(a1-4)]GlcNAc
# Procedure, shortened: as §1
binder,measurement,setting,value
"SAG1 (Toxoplasma gondii), P13664 (protein) MSVSLHHFIISSGFLTSMFPKAVRRAVTAGVFAAPTLMSFLRCGVMASDPPLVANQVVTCPDKKSTAAVILTPTENHFTLKCPKTALTEPPTLAYSPNRQICPAGTTSSCTSKAVTLSSLIPEAEDSWWTGDSASLDTAGIKLTVPIEKFPVTTQTFVVGCIKGDDAQSCMVTVTVQARASSVVNNVARCSYGADSTLGPVKLSAEGPTTMTLVCGKDGVKVPQDNNQYCSGTTLTGCNEKSFKDILPKLTENPWQGNASSDKGATLTIKKEAFPAESKSVIIGCTGGSPEKHHCTVKLEFAGAAGSAKSAAGTASHVSIFAMVIGLIGSIAACVA",glycan array binding signal (z-score),[1],0.139
same,glycan array binding signal (z-score),[2],0.615
same,glycan array binding signal (z-score),[3],-0.505
same,glycan array binding signal (z-score),[4],1.86
same,glycan array binding signal (z-score),[5],-0.232
same,glycan array binding signal (z-score),[6],1.47
same,glycan array binding signal (z-score),[7],-0.229
same,glycan array binding signal (z-score),[8],-0.386
same,glycan array binding signal (z-score),[9],7.52
same,glycan array binding signal (z-score),[10],-0.579
same,glycan array binding signal (z-score),[11],-0.761
same,glycan array binding signal (z-score),[12],0.265
same,glycan array binding signal (z-score),[13],2.24
same,glycan array binding signal (z-score),[14],-0.442
same,glycan array binding signal (z-score),[15],0.728
same,glycan array binding signal (z-score),[16],0
same,glycan array binding signal (z-score),[17],-0.703
same,glycan array binding signal (z-score),[18],1.71
same,glycan array binding signal (z-score),[19],1.61
same,glycan array binding signal (z-score),[20],3.63
same,glycan array binding signal (z-score),[21],-0.651
same,glycan array binding signal (z-score),[22],-0.2
same,glycan array binding signal (z-score),[23],-0.384
same,glycan array binding signal (z-score),[24],-0.241
same,glycan array binding signal (z-score),[25],0.031
